Compounds with a hit are over-represented: about 2.4% of the library has one in this group of screens.
HepG2 viability: HepG2 cytotoxicity, counter-screen for TGF-b inhibitors | HepG2 CAGA-GFP viability, ATP luminescence, 18 h | Potency, µM (series often up to 46.1 µM), inactives show top-dose activity change, negative = cytotoxicity, hits mostly cytotoxic | 410,000 tested, 0.76% active | AID 588856
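HepG2 CAGA-GFP cells (1000/well, DMEM with 1% FBS) received compound, then TGF-beta at 500 pg/mL final, and were incubated 18 hours at 37 degrees C. Viability was read by CellTiter-Glo luminescence. Media-only wells were set as complete cell-killing and DMSO as no toxicity.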
ATXN2 expr inh: reduces ATXN2 reporter expression in HEK-293 cells. HEK-293 ATXN2-luciferase reporter, luminescence, 24 h. Potency, µM (titrated, usually from 57 µM), for the others: at the highest dose activity change, negative = inhibition, actives largely listed as inhibitors. 360,000 tested, 0.72% active. AID 1745845; further: on the % scale 0 is the no-effect control and ±100 the full control effect; nearly all actives have a fitted effect of over 55% in size
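ATXN2-luciferase reporter cells (luciferase flanked by upstream and downstream ATXN2 gene portions) were treated 24 h at 37 °C with compounds at up to 57 uM. SteadyGlo luminescence gave expression; GF-AFC fluorescence gave viability.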
Anesthetic bind: binds horse apoferritin like a general anesthetic; P02791; apoferritin/1-aminoanthracene competitive binding, fluorescence; Potency, µM (top dose mostly 77.5 µM), inactives show at the top dose activity change, negative = displacement, most hits filed as inhibitors; 350,000 tested, 0.074% active; AID 485281; further: on the % scale 0 is the no-effect control and ±100 the full control effect; nearly all actives have a fitted effect of over 20% in size
Target sequence (P02791 2-175 limits assumed): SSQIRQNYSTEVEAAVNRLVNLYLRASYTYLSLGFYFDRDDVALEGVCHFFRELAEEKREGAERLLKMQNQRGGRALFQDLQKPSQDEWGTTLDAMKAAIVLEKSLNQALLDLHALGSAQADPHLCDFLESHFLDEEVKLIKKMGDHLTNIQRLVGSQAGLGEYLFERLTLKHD
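In PBS, apoferritin at 10 uM is loaded with 1-AMA from a 50% saturated solution. After 10 min of compound exposure at ambient temperature, reduced 535 nm fluorescence indicates probe displacement.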
TGFb inhibitor: TGF-b pathway inhibition; HepG2 CAGA-GFP TGF-b/SMAD3 reporter, GFP fluorescence, 18 h; TGF-beta stimulated, 500 pg/mL final; Potency, µM (highest dose often 46.1 µM), without a hit: top-dose activity, negative = inhibition, actives largely listed as inhibitors; 410,000 tested, 1.2% active; AID 588855; further: on the % scale 0 is the no-effect control and ±100 the full control effect; nearly all actives have a fitted effect of over 65% in size
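Inhibition was scored as loss of TGF-beta-induced (500 pg/mL final, 18 hours, 37 degrees C) GFP in HEPG2 cells carrying a CAGA-GFP reporter, in DMEM with 1% FBS. Well GFP was summed per cell; Activity was normalised to unstimulated and stimulated DMSO wells, then concentration-response fitting.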
ATXN viability: reduces viability in counter-screen for ATXN expression inhibitors | S2 cells (HEK-293 line with an ATXN2-luciferase reporter) viability, CellTiter-Fluor protease fluorescence, 24 h | Potency, µM (series often up to 56.7 µM), usual class: cytotoxic | 400,000 tested, 0.49% active; further: nearly all actives have a fitted effect of over 40% in size
* = called active by the depositor; i = inactive; ? = inconclusive; / = no result shown; [ ] = dose if it differs, or a comment. The call rests on the fitted dose curve; in most records, active means well fitted curve in the direction sought with a large enough effect; inconclusive means small, poorly fitted or top-dose-only effect, or another doubt; inactive means no such curve, though single readings can be large; an effect the other way counts as inactive or inconclusive. Potency means the concentration at half of the fitted maximal effect.

SMILES	HepG2 viability	ATXN2 expr inh	Anesthetic bind	TGFb inhibitor	ATXN viability
O=[N+]([O-])c1ccc(/C=N/Nc2ncccc2[N+](=O)[O-])s1	5µM*	-5%	/	-17%	i
CCC1(C2CCN(Cc3cccc(Cl)c3)CC2)NC(=O)N(CC2COc3ccccc3O2)C1=O (stereo not drawn)	/	/	/	/	i
CCN(CCO)CCCOc1ccc2c(Nc3cc(CC(=O)Nc4cccc(F)c4)[nH]n3)ncnc2c1	/	1%	/	/	/
Cc1ccc(N=C2C(=O)Nc3ccccc32)cc1	-3%	/	1%	-1%	?
COc1cc2c(cc1OC)C(c1ccc(-c3ccccc3Cl)o1)=NCC2	-113%	35µM*	-10%	?	/
Cn1c(=O)c2c3c(sc2n2c(SCC(N)=O)nnc12)CC(C(C)(C)C)CC3 (stereo not drawn)	13µM*	-11%	-7%	1%	i
CCOC(=O)N1CCN(CC(O)COc2ccccc2C(C)C)CC1 (stereo not drawn)	-17%	-7%	-6%	-5%	i
CCOC(=O)c1c(C)[nH]c(C(=O)OCC(=O)Nc2ccc(Cl)cn2)c1C	-8%	3%	/	-32%	i
Cc1ccc(C)c(Sc2ccc(NC(=O)CCN3C(=O)NC4(CCCC4)C3=O)cc2)c1	16µM*	?	/	?	?
COc1ccc(OC)c(CN2CCCC(c3nc(-c4ccncc4)ncc3-c3ccccc3C)C2)c1 (stereo not drawn)	/	/	/	/	i
Cc1cc(C)cc(OC(=O)c2cc(-c3ccc(Cl)cc3)on2)c1	0%	5%	2%	-4%	i
CC(=O)Nc1ccc(/C=C/c2ccccn2)cc1	-10%	/	/	-26%	/
CCN(CC)CCNC(=O)c1ccc2nc(-c3ccccc3)c(-c3ccc(CN4CCC(n5c(=O)[nH]c6ccccc65)CC4)cc3)nc2c1	/	27µM*	/	/	/
O=C1C[C@@H](O)[C@@H](O)[C@H]2[C@@H]3C(=O)N(c4cccc(Oc5ccccc5)c4)C(=O)[C@@H]3CC[C@H]12	/	/	10%[15.3 µM]	/	/
CCCCCCCCCCCCCCCC[n+]1ccc(C)c2ccccc21	11µM*	/	/	7.1µM*	/
CC(C)(C)c1ccc(/C=N/Nc2nncn2N)cc1	3.5µM*	-5%	-14%	-10%	i
CC(C)CC(NC(=O)OCc1ccccc1)C(=O)NC(Cc1ccccc1)C(=O)CCl (stereo not drawn)	-102%	?	/	10µM*	/
CCC(=O)N(Cc1c(C)nn(-c2ccccc2)c1Cl)c1ccc(Cl)cc1	1%	-30%	-3%	3%	i
O=C(CNC(=O)c1ccc(F)cc1)N/N=C/c1cc(Br)ccc1OC(=O)/C=C/c1ccco1	-52%	8.9µM*	-7%	?	?
CCCCNC(=O)/C(=C\c1ccc([N+](=O)[O-])o1)NC(=O)c1ccccc1	-25%	?	-16%	?	i
O=C(N/N=C/c1ccc2c(c1)OCO2)c1ccccn1	7.1µM*	?	-8%	0%	i
O=C(O)CCNc1cc(N2CCc3ccccc3CC2)nc(-c2ccccn2)n1	/	-21%	/	/	/
N=c1c2c(ncn1CCCO)Oc1c(ccc3ccccc13)C2c1ccccc1 (stereo not drawn)	-118%	/	-7%	?	14µM*
[2H]c1c([2H])c([2H])c(C(=O)c2sc(N3CCCCCC3)nc2-c2ccccc2)c([2H])c1[2H]	3%	2%	-17%	14µM*	i
COc1ccc2c(c1)CCc1c(C(=O)Nc3ccn(Cc4ccc(C)cc4)n3)noc1-2	-39%	10µM*	-6%	-17%	18µM*
SMILES	HepG2 viability	ATXN2 expr inh	Anesthetic bind	TGFb inhibitor	ATXN viability
CC1CCCCC1NC(=O)COC(=O)c1ccc(S(=O)(=O)NCc2ccco2)cc1 (stereo not drawn)	4%	-3%	?	-20%	i
CCOC(=O)c1cccc(NC(=O)c2ccc3nc(Cc4ccccc4)oc3c2)c1	-34%	?	-10%	-35%	0.79µM*
Clc1ccc2nc[nH]c2c1	-41%	/	/	-21%	/
CCCCCCN1C[C@H](n2cc(C3CC3)nn2)[C@@H](O)C[C@@H]1c1ccccc1	-107%	?	/	?	?
COc1cc2c(cc1OC)/C(=C/c1ccc(N(C)C)cc1)C=C2	-23%	/	/	-9%	/
CCOC(=O)N1CCN(c2ncnc3scc(-c4ccc(Cl)cc4)c23)CC1	-26%	/	-9%	16µM*	i
O=C(c1ccccc1)c1ccc(OCCCN2CCCC2)cc1	16µM*	14%	-11%	2%	i
COc1ccc(CCNCC(O)COc2cccc(C)c2)cc1OC (stereo not drawn)	/	/	/	/	i
O=C1C[C@H](c2ccccc2)[C@@H](c2ccc(Br)cc2)O1	/	/	-6%[15.3 µM]	/	/
CCCCCc1c(CC)ncn1CCc1ccccc1OC	/	?	/	/	16µM*
O=C1C=C(c2ccc(Cl)c(C(F)(F)F)c2)C[C@@H](c2ccc(Cl)cc2)C1	-45%	-16%	/	14µM*	i
Cc1ccc2cccc(N=Cc3c(C)[nH]n(-c4ccccc4)c3=O)c2n1	-55%	28µM*	-15%	?	i
c1ccc(CCNc2ccnc3cc4ccccc4cc23)cc1	11µM*	?	174%	?	/
Cc1ccc(NC(=S)NCC(C)CSc2ccc(Cl)cc2)cc1 (stereo not drawn)	-6%	-7%	5%	1%	i
COc1ccc(/C=C/c2cc(C(=O)O)c3ccccc3n2)cc1	-20%	2.2µM*	72%	5%	i
O=C(Nc1ccc(Br)cc1)C1CCN(C(=O)c2ccco2)CC1	-12%	-16%	-4%	-10%	i
Cc1ccc(-n2ncc(C(=O)NCCN3CCc4ccccc4C3)c2C2CCN(C(=O)OC(C)(C)C)CC2)cc1	-100%	/	-17%	?	/
CCCc1[nH]n(-c2nc3ccccc3s2)c(=O)c1C=NCCCOC	-46%	11%	-9%	-18%	i
CCN(CC)c1cc(C)c2cc(NC(=O)c3ccc(OC)c(OC)c3)ccc2n1	-83%	-6%	0%	?	?
Cc1oc2ncn(CC(C)C)c(=O)c2c1C(=O)Nc1cc(F)ccc1F	3%	35µM*	-7%	-5%	?
CCCCCCN1C[C@H](n2cc(-c3ccc(F)cc3)nn2)[C@@H](O)C[C@@H]1c1ccc(C)cc1	11µM*	?	/	?	/
CC(C)=CCC/C(C)=C/Cc1c(O)ccc(C(=O)/C=C/c2ccc(O)cc2)c1O	-110%	?	?	?	32µM*
NC(N)=N/N=C/c1cc([N+](=O)[O-])ccc1O	-1%	-9%	1%	-2%	?
COc1c(Cl)cc(Cl)cc1/C=C/C(=O)c1ccc(NC(=O)c2cccs2)cc1	-98%	13µM*	0%	?	16µM*

Source: PubChem
